Rows were chosen to be rich in hits. Some 10% of all compounds tested hit in one or more screens of this group.
SARS PLP yeast – blocks SARS-CoV papain-like protease in a yeast assay | S. cerevisiae expressing SARS-CoV PLpro, growth rescue | Potency, µM (series often up to 32.9 µM), for inactives: at the top dose activity, positive = growth rescue, actives largely listed as activators | hit rate 0.19% among 330,000 | AID 485353; also: 0% is about no effect; nearly all actives have a fitted effect of over 55% in size
NS1 inh – blocks influenza NS1 protein function; Potency, µM (doses to about 46.1 µM), inactives show top-dose activity, positive = more growth; hit rate 0.4% among 270,000; AID 2326; also: actives are rising curves; nearly all actives have a fitted effect of over 50% in size
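Compounds were scored for reversing the slow growth caused by influenza A NS1 in S. cerevisiae, measured by optical density at 600 nm. Assay medium contained 2% galactose at pH 6.0; NS1-free yeast of the same strain were the positive control.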
Pf growth 48h – P. falciparum growth inhibition at 48 hours (one generation); P. falciparum luciferase growth in erythrocytes, 48 h; Potency, µM (top dose mostly 28.7 µM), without a hit: at the highest dose activity change, negative = inhibition, actives largely listed as inhibitors; hit rate 5.9% among 310,000; active = well fitted inhibition curve with a large enough effect; inconclusive = small, poorly fitted or top-dose-only effect, or another doubt; inactive = no such curve, though single readings can be large or run the other way; also: % is scaled to controls: 0 for no effect and ±100 for the full control effect
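A one-generation exposure of luciferase-tagged malaria parasites in RPMI 1640/Albumax erythrocyte culture, 37 C and 5% CO2. Inhibition is inferred from decreased luminescence after adding detection reagent.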
Pf growth 96h – inhibits malaria parasite growth, 96 h; hit rate 6.9% among 320,000; P. falciparum luciferase reporter growth, 96 h; AID 504834; Potency, µM (doses to about 28.7 µM), inactives show top-dose activity change, negative = inhibition, most hits filed as inhibitors; active = well fitted inhibition curve with a large enough effect; inconclusive = small, poorly fitted or top-dose-only effect, or another doubt; inactive = no such curve, though single readings can be large or run the other way; also: % is scaled to controls: 0 for no effect and ±100 for the full control effect
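96 h incubation, 37 C, 5% CO2, of luciferase-reporter P. falciparum-infected RBCs (2% hematocrit, 0.05% parasitemia final) with test compounds; endpoint luminescence.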
Active calls of the source: *; ? = inconclusive; / = no result shown; [ ] = another dose, or the depositor's remark. Unless noted, calls follow the shape of the full dose curve. Potency is read from the fitted curve at half-maximal effect.

SMILES	SARS PLP yeast	NS1 inh	Pf growth 48h	Pf growth 96h
Cc1ccc(C(=O)c2ccccc2C(=O)OCC(=O)N2CC(C)CC(C)C2)cc1 (stereo not drawn)	-8.4%	/	7.38µM*	7.38µM*
Cc1nn(-c2ccccn2)c2c1C(c1ccccc1Cl)C1=C(N2)c2ccccc2C1=O (stereo not drawn)	8.2%	19.5%	?	11.7µM*
COc1ccc(CN2CCSCC2)c(C)c1C	-3.5%	-11.0%	-2.0%	8.28µM*
O=C(CCC(=O)N1CCOc2ccc(Cl)cc21)NCc1ccccc1	1.3%	-2.4%	-13.8%	11.7µM*
CCCOCn1cc(F)c(=O)[nH]c1=O	-3.4%	-0.2%	?	5.22µM*
CC1(C)Oc2ccc3ccc(=O)oc3c2/C(=C/Nc2cccc(O)c2)C1=O	-6.9%	/	13.1µM*	80.5%
Cc1ccc2c(c1)C(c1ccc([N+](=O)[O-])cc1)=NNC(c1ccc(Br)cc1)=N2	-6.1%	12.5%	-10.3%	?
Cc1cccn2c(=O)c3cc(C(=O)NC4CCCC4)c(=N)n(CCCN4CCOCC4)c3nc12	-1.6%	11.8%	2.33µM*	13.7%
O=C(CCBr)N1CCN(C(=O)CCBr)CC1	/	/	-14.7%	?
CCC(C)(C)NC(=O)c1ccc2c(c1)N(CC(=O)NC1CCCC1)C(=O)C(C)(C)O2	2.6%	-2.2%	0.5%	6.57µM*
O=C(Cn1c(CO)nc2ccccc21)Nc1ccc2c(c1)OCCCO2	-7.6%	/	20.5%	1.0%
CCC(C)c1ccccc1NC(=O)c1cccc(-n2cnnn2)c1 (stereo not drawn)	1.5%	/	/	/
CC1=Nc2ccccc2N=C(NC(=O)CN2CCN(c3ccccc3)CC2)C1c1ccccc1 (stereo not drawn)	0.5%	-1.6%	5.86µM*	?
COc1cccc(C(=O)NCC(=O)OCC(=O)NC2CCCCC2)c1	13.7%	/	/	/
N#Cc1c(F)cccc1N1CCN(Cc2ccc3c(c2)OCO3)CC1	-1.1%	-10.3%	?	-8.4%
COc1ccc(/C=N/NC(=O)c2cc(O)c(O)c(O)c2)cc1Cn1cc([N+](=O)[O-])cn1	10µM*	/	?	9.4%
CCN(c1ccccc1)S(=O)(=O)c1cccc(C(=O)Nc2ccc(C)cn2)c1	-6.4%	-27.0%	8.28µM*	9.28µM*
COc1ccccc1C(=O)N(C)c1nnc(-c2ccccc2)s1	1.8%	-50.2%	0.0%	?
CCOc1cc(CN2CCN(C(=O)Cc3ccccc3)CC2)ccc1OC	2.8%	-6.5%	0.0%	?
Clc1ccc(-c2c[n+]3c(n2-c2ccccc2)SCC3)cc1	0.3%	/	1.17µM*	0.165µM*
Cn1ncc(C#N)c1NC(=O)c1nn2cccnc2c1Cl	-3.2%	14.9%	5.1%	4.65µM*
O=C(O)CCn1cc(/C=N/O)c(-c2cccc([N+](=O)[O-])c2)n1	-2.2%	/	7.0%	5.2%
CC(C)CCOP(N)(=O)Oc1ccccc1 (stereo not drawn)	10.2%	-4.8%	-22.9%	2.08µM*
COc1cc(/C=C2/SC(=Nc3ccc(O)cc3)NC2=O)cc(OC)c1O	-3.2%	11.8%	3.7µM*	1.85µM*
Cc1ccc(-c2[nH]ncc2CN2CCN(C(=O)c3cccs3)CC2)cc1C	3.5%	-9.0%	-9.1%	?
SMILES	SARS PLP yeast	NS1 inh	Pf growth 48h	Pf growth 96h
CN1CCN(c2ccc(NC(=O)c3ccc(Br)o3)cc2)CC1	13.3%	9.5%	139.4%	?
O=C(NC1CC2CCCC(C1)N2Cc1ccco1)NC12CC3CC(CC(C3)C1)C2 (stereo not drawn)	-3.6%	-4.6%	?	?
O=C(COC(=O)Cc1ccccc1[N+](=O)[O-])NNC(=O)c1ccc([N+](=O)[O-])cc1	-0.6%	/	-14.0%	-14.1%
O=C(/C=C/c1ccc(F)cc1)NC(=S)NNC(=O)c1cnccn1	19.0%	2.3%	3.29µM*	8.28µM*
CCCc1cc(=O)oc2cc(OCC(=O)NCCCn3ccnc3)c(Cl)cc12	7.9%	7.6%	-10.5%	-4.9%
O=C(CC1C(=O)N(Cc2ccccc2)C(=S)N1CCN1CCOCC1)Nc1ccc(F)cc1 (stereo not drawn)	0.7%	4.1%	1.85µM*	-8.3%
COC(=O)C1=C(c2ccccc2OCc2ccccc2)C[C@@H]2CC[C@H]1N2C(=O)NCc1cccc(C(F)(F)F)c1	-3.5%	/	10.4µM*	?
Nn1c(-c2ccc(O)cc2)nnc1-c1ccc(O)cc1	1.2%	0.9%	96.6%	1.3%
COc1cccc(-c2nnc(SCC(=O)OC(C)C)n2Cc2ccco2)c1	0.9%	-45.3%	-3.3%	7.38µM*
Cc1ccsc1C(=O)N1CCN(S(=O)(=O)c2cccc(F)c2)CC1	0.0%	/	-5.0%	7.9%
COc1ccc(Cc2nc3c4c(ncn3n2)Oc2ccc3ccccc3c2C4c2ccc(OC)c(OC)c2)cc1 (stereo not drawn)	1.5%	4.9%	1.65µM*	?
CCn1c(SCC(=O)c2ccccc2)nnc1-c1cnccn1	-3.2%	8.8%	60.7%	6.9%
COc1ccc(Cc2nc3c4c(ncn3n2)Oc2c(ccc3ccccc23)C4c2ccc(OC)c(OC)c2)cc1 (stereo not drawn)	14.5%	-1.4%	2.62µM*	1.85µM*
CCCS(=O)(=O)N1CCN(S(=O)(=O)c2ccccc2[N+](=O)[O-])CC1	0.4%	2.7%	7.8%	?
CC1=Nc2ccccc2N=C(NC(=O)CSc2nnnn2-c2ccccc2)C1c1ccccc1 (stereo not drawn)	/	-9.6%	?	-20.0%
O=C(C1CCC1)N1CCN(c2ccc(C(F)(F)F)cc2[N+](=O)[O-])CC1	-0.2%	6.2%	-25.1%	-2.1%
CCNc1ccc(P(=O)(c2ccccc2)c2ccccc2)cc1	-0.2%	12.9%	0.0%	-3.9%
COc1ccc(C)cc1NC(=O)CSc1nnc(-c2ccco2)n1Cc1ccco1	-0.5%	-34.7%	-19.0%	10.4µM*
Cc1ccc(C)c(CN2CCC(CNC(=O)Nc3ccc(Cl)cc3)CC2)c1	-2.4%	-34.0%	6.5%[0.00184 µM]	?
CCOC(=O)c1sc(NC(=O)CSc2ncccn2)nc1C	7.0%	2.5%	50.0%	13.1µM*
COCCNC(=O)C(c1ccc(F)cc1)N(C(=O)CCC(=O)Nc1ccccn1)c1ccc(C)cc1 (stereo not drawn)	0.6%	5.0%	-7.7%	1.31µM*
CC(=O)Nc1cccc(-c2cn3ccccc3n2)c1	-0.9%	-2.7%	81.6%	13.1µM*
COC(=O)CC1C(=O)NCCN1C(=S)Nc1ccc(F)cc1 (stereo not drawn)	-0.2%	1.8%	23.8%	3.7µM*
COc1cc(NC(=O)c2c3c(nc4ccccc24)CCC3)cc(OC)c1	2.0%	12.0%	-21.3%	?
COc1ccc(-n2c(SCC(=O)Nc3nccs3)nc3c(c2=O)SC(C)C3)cc1 (stereo not drawn)	12.3%	-3.1%	1.65µM*	1.04µM*
SMILES	SARS PLP yeast	NS1 inh	Pf growth 48h	Pf growth 96h
CCCCNC1C(CC)C(CCC)C(C#N)(C#N)C1(C#N)C#N (stereo not drawn)	-3.6%	-86.7%	11.7µM*	?
O=C(CNC(=O)c1ccccc1)OCC(=O)N1N=C(c2ccc(Cl)cc2)CC1c1ccco1 (stereo not drawn)	-10.1%	/	?	3.1%
CC(OC(=O)CCCN=C1NS(=O)(=O)c2ccccc21)C(=O)Nc1ccccc1F (stereo not drawn)	-2.0%	/	3.6%	11.8%
O=C(NC(Cc1ccccc1)C(=O)O)/C(=C\c1ccco1)NC(=O)c1ccccc1 (stereo not drawn)	0.3%	10.3%	40.2%	2.62µM*
COc1ccc(Cl)cc1C(=O)OCC(=O)c1ccc[nH]1	2.1%	/	21.7%	26.0%
O=C(NCc1ccco1)C(c1cccnc1)N(C(=O)Cn1nnc2ccccc21)c1ccccc1 (stereo not drawn)	-11.2%	-11.8%	/	?
COc1ccc(-c2[nH]ncc2CN2CCCC(C(=O)c3ccc(OC)cc3OC)C2)cc1 (stereo not drawn)	0.2%	0.2%	13.1µM*	0.828µM*
CCCCCNC(=O)C(C#N)c1nc2ccccc2nc1N1CCCC1 (stereo not drawn)	-1.7%	-6.0%	19.9%	/
